Reference: the supplement of paper PMC11417369
± gives the standard deviation of the averaged measurements. The full ranking holds about 25,000 sequences; the median of “ln(normalized median fluorescence intensity)” is about 8.6, and the highest 2% start at about 10. Only a selection was taken, and the highest values are over-represented in it overall.

Each sequence was assayed on PfAP2-EXP AP2 domain (GST-tagged) (assay: gcPBM binding intensity (ln(normalized median fluorescence intensity)); higher = stronger DNA binding).
How it was run: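 DNA-binding domains from P. falciparum, fused to GST and produced in E. coli, were put on an Agilent 4 × 180k double-stranded probe array for 1 h in 1× PBS holding 1% milk, 0.2 mg/ml BSA, 0.5% salmon testes DNA and 0.03% Triton X-100. Probes were primer-extended, 36 bp long and drawn from intergenic genomic regions, with negative controls included. After Alexa488 anti-GST antibody detection and a 488 nm scan, binding intensity was set as the highest Masliner-normalised natural-log median intensity across replicate spots of either probe orientation.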

In order of falling “gcPBM binding intensity (ln)” value:
1. AACCATTGGGAAAGGGTGCACATATATATATATATA  10.8 ± 0.35
2. TAAAAAAAAATAAAAAGTACATATATATATATATAT [XGTACX_site1155]  10.3 ± 0.46
3. TATATATATATATATACACACACACCCATATATATA [CACACA_site8812]  10.3 ± 0.3
4. TCAAAGCACCCATACACACACATATATATATATATA [CACACA_site4317]  10.3 ± 0.19
5. TATATATATATATATAGTACACATATCACATAAATG [XGTACX_site6379]  10.2 ± 0.23
6. AATAAATAAATAAGTACACACATATATATATATATA [CACACA_site284]  10.2 ± 0.6
7. ATTAAAATATAAGTCACACATATATATATATATATA [CACACA_site6145]  10.2 ± 0.33
8. TATATATATATATACACACACACACCCATATATATA [CACACA_site2538]  10.2 ± 0.24
9. GTAAGTTGTGCATTCACACACATATATATATATATA [CACACA_site3303]  10.2 ± 0.28
10. ATGTAAGTTGTGCATTCACACACATATATATATATA [CACACA_site9086]  10.2 ± 0.2
11. ATAAATATTGGGTGCACACACATAATATATATATAT [CACACA_site2272]  10.1 ± 0.21
12. TCAAAGCACAGATACACACACATATATATATATATA [CACACA_site287]  10 ± 0.42
13. TAACAAGGTTTATATGCATGCAAACATAACCAAAAA [TGCATGCA_site824]  9.96 ± 0.23
14. TATATATATATATTCACACATAAATATATGCACCCA [CACACA_site4263]  9.96 ± 0.2
15. CATACACCCATACATACACACATACATATATATATA [CACACA_site8591]  9.895 ± 0.064
16. ATAAAATAAAATAAAAGTACATAAATATATATATAT [XGTACX_site6110]  9.83 ± 0.28
17. ATATATATATAATGTAGTACTATTTAATAATAAGCC [XGTACX_site1263]  9.775 ± 0.078
18. TACATAAAATATATCACACATATAATATATATATAT [CACACA_site5834]  9.54 ± 0.16
19. AAAGGAAAAGTTGACTGTACATAAGTAAAAAATAAT [XGTACX_site788]  9.15 ± 0.42
20. ACATACATACACCCACGTACGTACCGAAACACCACC [XGTACX_site1212]  9.11 ± 0.35
21. AGAATAATACAAAAATGTACATTAATAAAAAGATAG [XGTACX_site780]  8.99 ± 0.42
22. GAAGAAAAATAAAAAGTGCAAAAAAAGTAAAAATTT [GTGCAC_site9897]  8.95 ± 0.49
23. AGTTGGATACGAAGATGTACAATAATAATAATTAAG [XGTACX_site3561]  8.9 ± 0.35
24. TGTATTTTTAACATATGTACGAATAGCACGTGTTAT [XGTACX_site3640]  8.89 ± 0.44
25. AGTTCAGAATTGAATAGTACATAAATATAACAAAAT [XGTACX_site650]  8.88 ± 0.36
26. CTTACATAAAATATCACACACATAAAAAAACAATAT [CACACA_site1901]  8.87 ± 0.39
27. TAACATAGCAATGTTTCACACACAAGAAAAAATACA [CACACA_site8747]  8.84 ± 0.45
28. TATATATACATATACACACACACACCCATATATATA [CACACA_site2246]  8.84 ± 0.39
29. AGGTACTTTTTTAAAACACACATATAATAAATACAC [CACACA_site4730]  8.84 ± 0.28
30. TGAATAAATCAAAGCACACATACACCCACATATATA [CACACA_site286]  8.78 ± 0.49
31. TATAAAAATAAAAAAAGTACACATAAAAATATATAT [XGTACX_site5189]  8.77 ± 0.33
32. CATATACATACACATACACACATACACCCATACACA [CACACA_site8514]  8.77 ± 0.55
33. CACATATATACACATACACACACACCCATACACCCA [CACACA_site8505]  8.77 ± 0.33
34. TGTAATAAATAGTACACACACACATATATATATATT [CACACA_site1388]  8.73 ± 0.38
35. CAAAATTAATAAGTCACACACACATATATAATATAT [CACACA_site798]  8.73 ± 0.45
36. TTATATTATACATACACACCCATATAATATGTTTTT [CACACA_site4636]  8.73 ± 0.42
37. ATATAAATAAAAAAAAGTACATAATATATAAAAATA [XGTACX_site3065]  8.72 ± 0.33
38. TTTAAGCGTTCACTGCTGCACTTTTATGTTGTGACC  8.71 ± 0.51
39. TATCACAAAATATACTGTACATACAGGCAGTAATAT [XGTACX_site2487]  8.71 ± 0.34
40. AATAAATAAATAAGTACACACATATAAATATAAATA [CACACA_site6271]  8.69 ± 0.27
41. AACTTCTTTTTTATAACACACAAAATATATATACAA [CACACA_site282]  8.69 ± 0.42
42. GGAAAAACCATTCGCACACACACATAATATATAATA [CACACA_site1424]  8.66 ± 0.47
43. GTAAGTTGTGCATTCACACACATATAAATATAAATA [CACACA_site7536]  8.66 ± 0.24
44. TATTTATGTTCATATAAACACACGTAAAATTCAAGG [CACACA_site1538]  8.62 ± 0.39
45. TTTTTTTTTTTTTTTGCACACAGGGTGTAGGACAAG [CACACA_site2842]  8.6
46. GGGTTAATATTTACTACACACACTTAAAATATGTAT [CACACA_site47]  8.59 ± 0.47
47. AAATTAATAAGTCACACACACATATATAATATATAT [CACACA_site799]  8.54 ± 0.36
48. GAAAAAAAAAAAAATACACACAAATTGGTATAGAAT [CACACA_site380]  8.53 ± 0.47
49. GTGAAATTATATTTTTGTACATATATTATATATTAT [XGTACX_site3387]  8.52 ± 0.32
50. TAAATAATAATAAAATGTACATTATATATGTATATG [XGTACX_site8672]  8.44 ± 0.36
51. TTGGTGATATTTTTCTCACACATTTACCAGAGATGT [CACACA_site4684]  8.44 ± 0.37
52. AAATAAAATACAATATGATAAAATGTTATCATATAT [CACACA_negctrl_site538]  8.35 ± 0.38
53. ATATAATATATTTTCACACATATTTTATGATGATAA [CACACA_site5614]  8.3 ± 0.42
54. ATAATATTAGTAAACACACTCAAATTATATATGATA [CACACA_site5721]  8.28 ± 0.59
55. TTTAATATATATATGTGTACATATAAATTATATATA [XGTACX_site8511]  8.2 ± 0.23
56. TAAATTTGTGGGATTTCACACAGGTTTATTTACATT [CACACA_site5455]  8.13 ± 0.45
57. AGTTTTTATTAAAACAAAATTTAATTATAACGTTGA [XGTACX_negctrl_site298]  8.08 ± 0.3
